The values below come from PubChem BioAssay AID624256 (NMMLSC, 2012).

Screen size: about 360,000 compounds; about 3,700 (1%) were called active. Not shown: some 2% with an inconclusive outcome.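 The calls were made as follows: active = normalized GFP-positive differentiation at or above the plate's own cutoff, the solvent-only control mean plus 3 SD; inconclusive = no clear call, values can overlap the other calls; inactive = the rest.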 The entries come from a sample that favours actives as a whole.

A short description of the test: HoxA9-arrested leukemia cell differentiation promoters – flow cytometry, MLPCN library, primary screen (AID 624256).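 As to GFP+ MAC1+ double positive: cells exposed to compound for four days before flow analysis.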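 As to normalized GFP-positive differentiation: cells exposed to compound for four days before flow analysis; 0% = DMSO wells and 100% = fulvestrant positive control at 5 µM.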 Particulars: ER-HoxA9 myeloid progenitors, lysozyme-GFP differentiation, at 10 µM; GFP+ MAC1+ double positive: measured here: differentiation confirmed by MAC1 staining, stronger effect = higher value; normalized GFP-positive differentiation: stronger effect = higher value. In general terms: Flow cytometry measures light scatter and fluorescence of single cells or particles in a stream.
For the compound `CN1C=CC=C/C1=C1\SC(=S)N(Cc2ccccc2)C1=O`, the GFP+ MAC1+ double positive was found to be 0.2% and the compound was called inactive.

Consider `O=C(NCc1cccnc1)c1cc(C2CCCN(C(=O)C3CCCCC3)C2)on1` (stereo not drawn), for which the GFP+ MAC1+ double positive amounted to 0.6% and the compound was called inactive.

In the case of `CC1=C(C(N)=O)C(c2ccc3c(c2)OCO3)n2nc(-c3cccc(C)c3)nc2N1` (stereo not drawn), the GFP+ MAC1+ double positive worked out at 2% and the normalized GFP-positive differentiation was 8.9% (active).

In the case of `Cc1nc2c(OCC(=O)C(C)(C)C)cccn2c1N(C)Cc1cccs1`, the GFP+ MAC1+ double positive came to 2.1% and the call was inactive.

For the compound `CCOC(=O)[C@]12CCC=C1N(Cc1ccccc1)C(=O)[C@H](CC(=O)N1CCCC1)C2`, the GFP+ MAC1+ double positive was 0.9% and the result was inactive.

`Cc1ccc2c(Cl)c(C(=O)NCCCn3ccnc3)sc2c1`: the GFP+ MAC1+ double positive came out at 0.5% and the result was inactive.

Regarding `COc1ccc(OC)c(CN2C(=O)CCC2(C)c2nnnn2Cc2ccccc2)c1` (stereo not drawn), the GFP+ MAC1+ double positive is 0.7% and the call was inactive.

`Cn1cc(C2OC(=O)c3ccccc32)c2ccccc21` (stereo not drawn): the GFP+ MAC1+ double positive came out at 1.6% and the compound was classed as inactive.

With `O=C(N/N=C/c1ccccc1O)C1CCCC1`, the GFP+ MAC1+ double positive is 0.3% and the outcome was inactive.

With `C#CCNC(=O)C[C@@H]1C[C@@]2(C(=O)OCC)CCCC=C2N(Cc2ccco2)C1=O`, the GFP+ MAC1+ double positive turned out to be 1.5% and the call was inactive.

As for `Cc1ccc(-c2cnc(C(O)c3cccc(C)c3C)[nH]2)cc1` (stereo not drawn), the GFP+ MAC1+ double positive was 0.9% and the result was inactive.

As for `O=C1Nc2ccc(Br)cc2/C1=N/N=C/C1=C(N2CCOCC2)C(=C\c2ccccc2)/CC1`, the GFP+ MAC1+ double positive was 0.4% and the compound was classed as inactive.

`O=C(NCC1CCCCC1)NCC1CCCCC1`: the GFP+ MAC1+ double positive came to 5.3% and the normalized GFP-positive differentiation is 9.67% (active).

`CCc1ccc(NC(=O)C(=O)NNC(=O)c2cccs2)cc1`: the GFP+ MAC1+ double positive was 1.8% and the compound was called inactive.

For `CCc1nc2c(OCc3ccc(Cl)cc3Cl)cccn2c1N(C)C(=O)C(C)C`, the GFP+ MAC1+ double positive was 1.8% and the result was inactive.

Consider `O=C(NC1CCCC1)C1c2ccccc2OCC(=O)N1CC(F)(F)F` (stereo not drawn), for which the GFP+ MAC1+ double positive was 0.5% and the compound was classed as inactive.

Consider `CCS(=O)(=O)c1cc([N+](=O)[O-])c(Sc2ccccc2N)s1`, for which the GFP+ MAC1+ double positive worked out at 1.1% and the normalized GFP-positive differentiation is 150% (active).

Turning to `CC1(C(=O)NCc2ccccc2)CSCC(=O)N1CCCN1CCOCC1` (stereo not drawn), the GFP+ MAC1+ double positive is 4% and the compound was called inactive.

For `COc1ccc(C(=O)C[n+]2ccc(C)cc2)cc1`, the GFP+ MAC1+ double positive amounted to 0.2% and the outcome was inactive.

`CNC(=S)N/N=C/c1ccc(OCc2ccccc2)c(Br)c1`: the GFP+ MAC1+ double positive was 0.2% and the outcome was inactive.

As to `CSCCC(NS(=O)(=O)/C=C/c1ccccc1)C(=O)N1CCC(C)CC1` (stereo not drawn), the GFP+ MAC1+ double positive is 1% and the compound was classed as inactive.

As to `COC(=O)C[n+]1cccc2ccccc21`, the GFP+ MAC1+ double positive amounted to 1% and the normalized GFP-positive differentiation is 236% (active).

In the case of `COc1ccc(Sc2ccc(NC(=O)c3cccc(Cl)c3)cc2C#N)cc1`, the GFP+ MAC1+ double positive came to 1.1% and the compound was called inactive.

For the compound `Nc1cccc(-c2cncc(N3CCN(Cc4ccccn4)CC3)n2)c1`, the GFP+ MAC1+ double positive worked out at 0.8% and the call was inactive.

For the compound `CC#CC[N+](C)(C)CCCCCC`, the GFP+ MAC1+ double positive amounted to 1.6% and the normalized GFP-positive differentiation is 19.3% (active).

With `COc1cccc(-c2noc(C3CCCN(C(=O)c4ccc(F)cc4)C3)n2)c1` (stereo not drawn), the GFP+ MAC1+ double positive was 1.2% and the result was inactive.

For the compound `Cc1ccc(Nc2nc(Cl)c(C=O)s2)cc1`, the GFP+ MAC1+ double positive was 1.3% and the normalized GFP-positive differentiation is 146% (active).

Consider `CN(CCO)C(=O)c1nc[nH]c1C(=O)N(C)Cc1ccccc1`, for which the GFP+ MAC1+ double positive came to 0.2% and the compound was classed as inactive.

With `CCOC(=O)C1=CC[C@@H](c2ccncc2)N(S(=O)(=O)c2ccc(C)cc2)C1`, the GFP+ MAC1+ double positive is 1.2% and the outcome was inactive.

Consider `COC(=O)CCCCC1=CCC2C(=O)C=C(O)C2C1` (stereo not drawn), for which the GFP+ MAC1+ double positive came out at 1.6% and the call was inactive.

Regarding `CCOC(=O)N1CCN(C(=O)C[C@@H]2C[C@@]3(C(=O)OC)CCCCC=C3N(CCC3=CCCCC3)C2=O)CC1`, the GFP+ MAC1+ double positive was 1.2% and the call was inactive.

Regarding `C[C@@H]1CC2=C(C(=O)OC(C)(C)O2)[C@@H](C2CC2)O1`, the GFP+ MAC1+ double positive came to 0.7% and the result was inactive.

Consider `COc1ccc(S(=O)(=O)N[C@@H]2C=C[C@@H](CC(=O)N3CCc4ccccc4C3)O[C@@H]2CO)cc1`, for which the GFP+ MAC1+ double positive came out at 1.9% and the compound was classed as inactive.

As for `COc1cc(OC)cc(-c2nc3ccccc3c(=O)n2NC(=O)c2cccnc2Cl)c1`, the GFP+ MAC1+ double positive worked out at 0.9% and the call was inactive.

Consider `Cc1ccc(/C=C2\SC(=S)N(CCC(=O)Nc3ccc(O)cc3)C2=O)cc1`, for which the GFP+ MAC1+ double positive stood at 17.3% and the normalized GFP-positive differentiation is 264% (active).

For the compound `CCOC(=O)N1CCN(C(=O)C[C@@H]2C[C@@]3(C(=O)OC)CC(C)(C)CC=C3N(Cc3ccco3)C2=O)CC1`, the GFP+ MAC1+ double positive came to 1.2% and the compound was classed as inactive.

Regarding `CCC(=O)N1Cc2cc(C(=O)NCc3cccc(F)c3)nc(-c3cccc(C4=CCCC4)c3)c2[C@H]1CCO`, the GFP+ MAC1+ double positive is 0.5% and the compound was called inactive.

On to `COc1c(C)cc(C(O)c2ncc(-c3cccc(C(F)(F)F)c3)[nH]2)cc1C` (stereo not drawn), for which the GFP+ MAC1+ double positive was 1.2% and the compound was called inactive.

As for `CCCCCCc1cc2cc(-c3nnc(-c4ccccc4)o3)c(=O)oc2cc1O`, the GFP+ MAC1+ double positive was determined as 56.6% and the normalized GFP-positive differentiation was 197% (active).

On to `CC(=O)N1Cc2cc(C(=O)NCc3cccc(F)c3)nc(-c3cccc(C4=CCCCC4)c3)c2[C@H]1CCO`, for which the GFP+ MAC1+ double positive turned out to be 1.2% and the call was inactive.

In the case of `Cc1cc2nc(-c3ccc(Cl)cc3)c(Cc3cccc(F)c3)n2c(C)c1Br`, the GFP+ MAC1+ double positive was determined as 1.3% and the result was inactive.

Regarding `CCCOC(=O)c1[nH]c2c(c1C)C(=O)CC(c1cc(OC)c(OC)c(OC)c1)C2` (stereo not drawn), the GFP+ MAC1+ double positive amounted to 8.6% and the normalized GFP-positive differentiation is 37% (active).

As for `Cc1sc2ccccc2c1CNC[C@H]1O[C@@H](n2ccc(=O)[nH]c2=O)[C@H](O)[C@@H]1O`, the GFP+ MAC1+ double positive is 1.3% and the result was inactive.

As for `Fc1cccc(Cl)c1COc1ccc(-c2nnco2)cc1`, the GFP+ MAC1+ double positive turned out to be 1.8% and the outcome was inactive.
